Test results reported in PubChem BioAssay (NCATS).
Results filed as inconclusive are left out. Calls of active or inactive are those of the source. Calls follow the shape of the dose curve; as a rule, active = well fitted curve in either direction with a large enough effect (not every such curve was filed as active); inconclusive = small, poorly fitted or top-dose-only effect, or another doubt; inactive = flat fitted curve, though single readings scatter.

Assay: Stat Signaling Pathway (AID 446)
Details: ME-180 (cervical carcinoma) SIE beta-lactamase reporter, IL-6 stimulated, 5 h; at 7.69 µM (top of the series) unless noted
Description: NCGC Assay Overview: The IL-6/STAT signaling pathway was assayed in ME-180 cervical carcinoma cells by a beta-lactamase reporter gene controlled by a STAT Inducible Element (SIE). This reporter is induced by IL-6 at 40 pM AC50 and inhibited by the pan JAK inhibitor, 2-(1,1-Dimethylethyl)-9-fluoro-3,6-dihydro-7H-benz[h]-imidaz[4,5-f]isoquinolin-7-one, at approximately 10 nM AC50. Plated cells were incubated overnight and on the following day, stimulated with 40 pM IL-6 for 5 hrs. The assay was screened at the AC50 of IL-6 activation to identify both inhibitors and activators of IL-6/STAT signaling.
NCGC Assay Protocol Summary: Cells were trypsinized, washed in assay medium (AM, OPTI MEM with 0.5% fetal bovine serum, 0.1 mM nonessential amino acids, 1 mM sodium pyruvate, 10mM HEPES pH 7.3, 100U/ml penicillin, and 100 ug/ml streptomycin) and suspended at 6 x 10e5/ml in AM. Approximately […] cells in 5 uL/well was dispensed into 1536 well plates and the cells were incubated overnight at 37 C. 23 nL of compound were delivered by a pin tool and 1 uL of IL-6 (40 pM final concentration in AM) was added. After centrifugation at 1000 rpm for less than a minute, plates were incubated at 37C for 5 hrs. One uL of detector mix (LiveBLAzerTM, Invitrogen) was added, the plates incubated at room temperature for 2.5 hrs, and fluorescence intensity at 460 and 530 nm emission was measured at 405 nm excitation by an Envision (Perkin Elmer) or Safire II (Tecan). Data were normalized by GeneData to the controls for AC90 stimulation (300 pM IL-6) and to AC90 inhibition (125 nM Jak inhibitor, 40 pM IL-6 in AM).
% is scaled to controls: 0 for no effect and ±100 for the full control effect.

| Compound | activity, negative = inhibition |
| --- | --- |
| FC(F)(F)c1nc2ccc(SSc3ccc4nc(C(F)(F)F)[nH]c4c3)cc2[nH]1 | -6.22% (inactive) |
| CC(C)[C@@]1(NC(=O)[C@H]2C[C@H]3c4cccc5[nH]cc(c45)C[C@@H]3N(C)C2)O[C@]2(O)[C@H]3CCCN3C(=O)[C@H](Cc3ccccc3)N2C1=O | -34.2% [at 38 µM] (inactive) |
| NCCP(=O)(O)O | 10.6% (inactive) |
| O=C(Oc1ccccc1)N1CCC[C@@]2(CCN(Cc3nccs3)C2)C1 | -14.8% (inactive) |
| NC(=O)CN1C[C@@H](O)CC1=O | -8.38% [at 38 µM] (inactive) |
| Nc1ccc(S(=O)(=O)c2ccc(NCN3C(=O)NC(=O)C(=O)C3=O)cc2)cc1 | -4.49% (inactive) |
| c1ccc(CCN2CCOCC2)nc1 | 4.66% (inactive) |
| CCN(CC)c1ncnc2c1ncn2[C@@H]1O[C@@H](COP(=O)(O)OP(=O)(O)C(Br)(Br)P(=O)(O)O)[C@H](O)[C@@H]1O | -1.38% [at 38 µM] (inactive) |
| Cc1c([C@@H](C)[C@H]2NC[C@H](C)C[C@@H]2O)ccc2c1C[C@@H]1[C@H]2CC=C2C[C@@H](O)CC[C@@]21C | -1.08% (inactive) |
| O=C(O)C[C@H]1OCC=C2CN3CC[C@@]45C6=CC(=O)C(=O)C([N+](=O)[O-])=C6N[C@H]4[C@H]1[C@H]2C[C@@H]35 | 2.08% (inactive) |
| C[N+]1(C)C2CC[C@H]1CC(OC(=O)[C@@H](CO)c1ccccc1)C2 (stereo not given in full) | 7.35% (inactive) |
| C[C@@H](Cc1ccc(Cl)cc1Cl)NO | -0.402% (inactive) |
| CN(C)CCCc1cccnc1 | -4.3% (inactive) |
| CN(CCC(=O)O)C1=Nc2ccc(Cl)cc2C(c2ccccc2)=[N+]([O-])C1 | 1.77% (inactive) |
| COC(=O)[C@@H]1c2cc3c(c(O)c2[C@@H](O)C[C@]1(C)O)C(=O)c1c(O)cc2c(c1C3=O)O[C@H]1O[C@@]2(C)[C@@H](O)[C@H](N(C)C)[C@H]1O | -3.22% (inactive) |
| O=C(O)C[C@H]1OCC=C2CN3CC[C@]45c6ccccc6N[C@@H]4[C@H]1[C@H]2C[C@H]35 | -4.29% (inactive) |
| CC(C)CCC1(CCN)C(=O)NC(=O)NC1=O | 1.34% (inactive) |
| O=C(O)Cc1ccc([N+](=O)[O-])cc1[N+](=O)[O-] | 5.17% (inactive) |
| O=C(O)C[O][Sb][O]CC(=O)O | 7.88% (inactive) |
| C[C@@]12CC[C@H](O)C[C@@H]1CC[C@@H]1[C@@H]2CC[C@@]2(C)[C@@H](C3=CC(=O)OC3)[C@H](O)C[C@]12O | 8.74% (inactive) |

| Compound | activity, negative = inhibition |
| --- | --- |
| Cc1nc2ccccc2cc1C[N+]12CN3CN(CN(C3)C1)C2 | 6.99% (inactive) |
| C[C@]12CC[C@@H]3[C@H](CCC4=CC(=O)CC[C@]43C)[C@]1(O)CC[C@@]2(O)C(=O)CO | -1.84% (inactive) |
| N[C@@H](Cc1c[nH]c2cc([N+](=O)[O-])ccc12)C(=O)O | 10.4% (inactive) |
| O=C(NCP(=O)(O)O)c1cccnc1 | 4.58% (inactive) |
| C[C@H](CC(C#N)(c1ccccc1)c1ccccc1)N1CCCCC1 | 2.01% (inactive) |
| O=C(O)C(=O)Cc1ccc2c(c1)OCO2 | 3.17% (inactive) |
| c1nc(N2CC2)c2cnn([C@@H]3CCCCO3)c2n1 | -5.16% (inactive) |
| Cc1cc[c]([Sb]2[O][C@H]([C@H](O)[C@H](O)C(=O)O)[C@@H](CO)[O]2)cc1 | 4.3% (inactive) |
| CN1CCN(c2ccc([N+](=O)[O-])c3[nH]o[n+](=O)c23)CC1 | 11.3% (inactive) |
| Oc1ccc([C@H](O)[C@@H]2CCCCN2)cc1O | 8.8% (inactive) |
| c1cc(CCN2CCCCC2)ccn1 | 6.27% (inactive) |
| COc1ccc(C(=O)O[C@H]2CC[C@@]3(C)[C@H]4CC[C@H]5[C@]3(C[C@]3(O)[C@H]6CN7C[C@H](C)CC[C@H]7[C@](C)(O)[C@]6(O)[C@H](O)C[C@]53O)O[C@]24O)cc1OC | -2.58% (inactive) |
| CCCN1CC[C@@H]2c3cc(O)ccc3CC[C@H]21 | -6.76% [at 38 µM] (inactive) |
| O=C(O)CS(=O)(=O)C(c1ccccc1)c1ccccc1 | 3.8% (inactive) |
| C[C@@]12CC[C@H]3[C@@H](CCC4=C(O)C(=O)CC[C@]43C)[C@H]1CCC2=O | 14.9% [at 38 µM] (inactive) |
| O=c1[nH]cnc2[nH]cc(CN3CCCCC3)c12 | 0.346% (inactive) |
| CC(C)C(=O)CP(=O)(O)O | 5.14% (inactive) |
| CCN(CC)CCn1ncc2c(N)ncnc21 | -0.447% (inactive) |
| O=C(O)[C@H]1C2c3ccccc3C(c3ccccc32)[C@@H]1C(=O)NCC1CC1 | 26.5% (inactive) |
| COc1cc([C@@H](O)CN)ccc1O | 3.87% [at 38 µM] (inactive) |
